The results in this text go back to PubChem BioAssay (Tox21).

Each structure is given as a SMILES string. Values without a mark were called inactive. The call rests on the fitted dose curve. Inconclusive results are not listed.
On the % scale 0 is the no-effect control and ±100 the full control effect.

The target of one experiment is Estrogen receptor (Homo sapiens) (UniProt P03372). Description: qHTS assay to identify small molecule agonists of the estrogen receptor alpha (ER-alpha) signaling pathway in the presence of an antagonist (AID 1259383). Further: top concentration of the series differs between compounds; nearly all actives have a fitted effect of over 15% in size. The following applies: VM7Luc4E2 cells, ERE-luciferase, +ICI-182,780, 22 h; series mostly up to 92.4 µM; activation: at the top concentration. In short, it runs like this: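 Quantitative HTS confirmation: compounds titrated at 15 concentrations onto estrogen-deprived VM7Luc4E2 cells carrying a four-ERE luciferase construct, with ICI-182,780 present at 10.0nM final. Signal is luminescence after 22hr exposure.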
Estrogen receptor (Homo sapiens), sequence (P03372 whole entry, looked up): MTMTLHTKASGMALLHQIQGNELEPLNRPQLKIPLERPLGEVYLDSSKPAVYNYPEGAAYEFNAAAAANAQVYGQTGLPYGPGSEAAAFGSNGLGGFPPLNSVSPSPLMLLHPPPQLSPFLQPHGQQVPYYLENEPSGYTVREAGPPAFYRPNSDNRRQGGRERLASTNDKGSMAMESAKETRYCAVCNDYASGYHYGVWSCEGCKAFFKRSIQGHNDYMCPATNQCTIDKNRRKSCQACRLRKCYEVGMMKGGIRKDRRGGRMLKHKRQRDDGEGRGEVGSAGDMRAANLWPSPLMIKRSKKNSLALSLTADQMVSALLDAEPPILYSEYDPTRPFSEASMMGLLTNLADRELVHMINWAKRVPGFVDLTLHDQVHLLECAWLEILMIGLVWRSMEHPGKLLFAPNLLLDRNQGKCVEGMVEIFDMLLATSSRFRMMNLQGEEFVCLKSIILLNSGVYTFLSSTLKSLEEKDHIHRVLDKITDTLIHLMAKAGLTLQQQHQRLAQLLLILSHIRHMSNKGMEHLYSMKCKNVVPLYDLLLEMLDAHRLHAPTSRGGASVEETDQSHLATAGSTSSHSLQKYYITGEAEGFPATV
On the technique in general: Quantitative high-throughput screening tests each substance at several concentrations.
In the case of `CCCCCCCCCCC`, the “activation” value was 0.916%.

For `CC1CCC(C(C)(C)S)C(=O)C1` (configuration not stated), the “activation” value was -0.166%.

For `CC1=CC[C@H](CC=O)C1(C)C`, the “activation” value was -0.686%.

For the compound `CCCCOC(=O)[C@@H](C)Oc1ccc(Oc2ccc(C(F)(F)F)cn2)cc1`, the “activation” value is 0.261%.

Take `CCC(O)C(C)(C)C` (configuration not stated): the “activation” value is -0.333%.

As to `O=C(Oc1ccccc1C(=O)O)c1ccccc1O`, the “activation” value is -0.765% [at 42.5 µM].

Regarding `CCOC(=O)CC#N`, the “activation” value is -1.78%.

In the case of `C=CCOCC(CO)(COCC=C)COCC=C`, the “activation” value is -0.667% [at 42.5 µM].

`NC(=O)NC(=O)Cc1ccccc1`: the “activation” value was -0.692% [at 42.5 µM].

As to `O=C1CC[C@H](C(=O)N2CCCCC2)N1`, the “activation” value is -0.603% [at 42.5 µM].

As to `COc1ccc(NS(=O)(=O)c2ccc(N)cc2)nn1`, the “activation” value was 0.235% [at 42.5 µM].

For the compound `COC(OC)C(C)c1ccccc1` (configuration not stated), the “activation” value was -1.13%.

For `CC(=O)c1ccc2c(c1)CCCC2`, the “activation” value is 2.35%.

As to `O=CN1CCOCC1`, the “activation” value was -0.584%.

Consider `CN[C@@H]1[C@H](O)[C@H](NC)[C@H]2O[C@@]3(O)C(=O)C[C@@H](C)O[C@H]3O[C@@H]2[C@H]1O`, for which the “activation” value is -0.227% [at 42.5 µM].

For the compound `COC(/C=C(\C)CCC=C(C)C)OC`, the “activation” value is -2.14%.

Regarding `C[C@H](CCC(=O)O)[C@H]1CC[C@H]2[C@@H]3[C@H](O)C[C@@H]4C[C@H](O)CC[C@]4(C)[C@H]3C[C@H](O)[C@]12C`, the “activation” value was -0.497% [at 42.5 µM].

For `CCc1nccnc1C`, the “activation” value is 0.0162%.

Regarding `CCN(Cc1cccc(S(=O)(=O)O)c1)c1ccccc1`, the “activation” value is -2.57%.

System in another experiment: not listed separately
Description: qHTS assay to identify small molecule agonists or antagonists of the thyroid stimulating hormone receptor (TSHR) signaling pathway - wild type cell line counter screen (AID 1259384). The following applies: HEK293 wild type, cAMP HTRF counter-screen, stronger effect = higher value; series mostly up to 92.4 µM; cAMP activity change: at the top concentration. Summed up: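 Wild-type Hek293 cells, 800/well, 18 h at 37C, then compound with Ro20-1724 for 30 min RT. cAMP by HTRF (cAMP-d2/anti-cAMP cryptate), 1 h RT, fluorescence read. 15 concentrations, triplicates.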
`OC[C@@H](O)[C@H](O)[C@@H](O)[C@@H](O)CO`: the “cAMP activity change” value was 1.82%.

Regarding `CCCCCCCC/C=C\CCCCCCCC(=O)OC[C@@H](O)[C@H]1OC[C@H](O)[C@H]1O`, the “cAMP activity change” value is -2.62%.

As to `O=C(O)CCNC(=O)c1ccccc1`, the “cAMP activity change” value was -2.32% [at 42.5 µM].

With `Nc1nc(=O)n([C@@H]2O[C@H](CO)[C@@H](O)[C@@H]2F)cc1I`, the “cAMP activity change” value was 1.11% [at 42.5 µM].

As to `CC(C)CCC(=O)CCC(C)C`, the “cAMP activity change” value is 2.54%.

On to `CCOC(=O)C(=O)c1csc(NC=O)n1`, for which the “cAMP activity change” value is -1.58% [at 42.5 µM].

As to `CC(C)C(=O)c1ccccc1`, the “cAMP activity change” value was -0.463%.

As for `FC(F)(F)/C(=N\OCC1OCCO1)c1ccc(Cl)cc1`, the “cAMP activity change” value was 6.56%.

For `OCCCCCCCl`, the “cAMP activity change” value is 5.33%.

Turning to `CCCCCC(=O)OCC`, the “cAMP activity change” value is 0.102%.

`CN=C(NC#N)NCCSCc1csc(N=C(N)N)n1`: the “cAMP activity change” value is 0.016% [at 42.5 µM].

As to `CCCCCCCCOC(C)=O`, the “cAMP activity change” value was -0.126%.

In the case of `C=CCOC(=O)c1ccc(C(=O)OCC=C)c(C(=O)OCC=C)c1`, the “cAMP activity change” value was -6.5%.

Consider `CC(C)COC(=O)/C=C/c1ccccc1`, for which the “cAMP activity change” value is -0.808%.

Take `CCN(CCO)c1cccc(C)c1`: the “cAMP activity change” value is -4.08%.

On to `C[N+](C)(C)CC(O)CCl` (configuration not stated), for which the “cAMP activity change” value was 1.88%.

Turning to `CCCCCCCCCCCCC`, the “cAMP activity change” value is -3.81%.

In the case of `Nc1ccc(S(=O)(=O)Nc2ccccn2)cc1`, the “cAMP activity change” value was 2.27% [at 42.5 µM].

Turning to `CCC1COC(=O)O1` (configuration not stated), the “cAMP activity change” value was 0.0942%.

As to `CCCCCCCCCCC`, the “cAMP activity change” value is 1.4%.

With `CC1CCC(C(C)(C)S)C(=O)C1` (configuration not stated), the “cAMP activity change” value was -0.0745%.

`CC1=CC[C@H](CC=O)C1(C)C`: the “cAMP activity change” value is 0.495%.

On to `CCCCOC(=O)[C@@H](C)Oc1ccc(Oc2ccc(C(F)(F)F)cn2)cc1`, for which the “cAMP activity change” value was -2.96%.

For `CCC(O)C(C)(C)C` (configuration not stated), the “cAMP activity change” value is 4.57%.

For `O=C(Oc1ccccc1C(=O)O)c1ccccc1O`, the “cAMP activity change” value was 3.74% [at 42.5 µM].

In the case of `CCOC(=O)CC#N`, the “cAMP activity change” value was 3.26%.

In the case of `C=CCOCC(CO)(COCC=C)COCC=C`, the “cAMP activity change” value is -1.49% [at 42.5 µM].

For the compound `NC(=O)NC(=O)Cc1ccccc1`, the “cAMP activity change” value was 1.93% [at 42.5 µM].

`O=C1CC[C@H](C(=O)N2CCCCC2)N1`: the “cAMP activity change” value is 2.81% [at 42.5 µM].

Take `COc1ccc(NS(=O)(=O)c2ccc(N)cc2)nn1`: the “cAMP activity change” value is 0.197% [at 42.5 µM].

In the case of `COC(OC)C(C)c1ccccc1` (configuration not stated), the “cAMP activity change” value was -0.0078%.

For `CC(=O)c1ccc2c(c1)CCCC2`, the “cAMP activity change” value is -2.31%.

Turning to `O=CN1CCOCC1`, the “cAMP activity change” value is 4.42%.

Consider `CN[C@@H]1[C@H](O)[C@H](NC)[C@H]2O[C@@]3(O)C(=O)C[C@@H](C)O[C@H]3O[C@@H]2[C@H]1O`, for which the “cAMP activity change” value is -6.56% [at 42.5 µM].

Regarding `COC(/C=C(\C)CCC=C(C)C)OC`, the “cAMP activity change” value is 0.572%.

As for `C[C@H](CCC(=O)O)[C@H]1CC[C@H]2[C@@H]3[C@H](O)C[C@@H]4C[C@H](O)CC[C@]4(C)[C@H]3C[C@H](O)[C@]12C`, the “cAMP activity change” value was 1.61% [at 42.5 µM].

In the case of `CCc1nccnc1C`, the “cAMP activity change” value is 0.314%.

Regarding `CCN(Cc1cccc(S(=O)(=O)O)c1)c1ccccc1`, the “cAMP activity change” value was -5.75%.
